In PubChem BioAssay (NCATS):
The list shows a part of the results. Records with an inconclusive call do not appear. Unmarked numbers belong to inactive results. Active and inactive are the calls of the source. Calls follow the shape of the full dose curve.

What follows are compounds tested against Polyprotein P1234 (Chikungunya virus (strain S27-African prototype)) (UniProt Q8JUX6) (assay: Selectivity profile for inhibitors of NSP2Pro chikungunya virus (CHIKV): Endogenous NS2/3 peptide Counterscreen (AID 1964103; also: nearly all actives have a fitted effect of over 55% in size)). Settings: Purified CHIKV nsP2 protease, endogenous NS2/3 peptide cleavage; series mostly up to 51 µM; activity change, negative = inhibition: at the top concentration.
Polyprotein P1234 (Chikungunya virus (strain S27-African prototype)), sequence (Q8JUX6 whole entry, looked up): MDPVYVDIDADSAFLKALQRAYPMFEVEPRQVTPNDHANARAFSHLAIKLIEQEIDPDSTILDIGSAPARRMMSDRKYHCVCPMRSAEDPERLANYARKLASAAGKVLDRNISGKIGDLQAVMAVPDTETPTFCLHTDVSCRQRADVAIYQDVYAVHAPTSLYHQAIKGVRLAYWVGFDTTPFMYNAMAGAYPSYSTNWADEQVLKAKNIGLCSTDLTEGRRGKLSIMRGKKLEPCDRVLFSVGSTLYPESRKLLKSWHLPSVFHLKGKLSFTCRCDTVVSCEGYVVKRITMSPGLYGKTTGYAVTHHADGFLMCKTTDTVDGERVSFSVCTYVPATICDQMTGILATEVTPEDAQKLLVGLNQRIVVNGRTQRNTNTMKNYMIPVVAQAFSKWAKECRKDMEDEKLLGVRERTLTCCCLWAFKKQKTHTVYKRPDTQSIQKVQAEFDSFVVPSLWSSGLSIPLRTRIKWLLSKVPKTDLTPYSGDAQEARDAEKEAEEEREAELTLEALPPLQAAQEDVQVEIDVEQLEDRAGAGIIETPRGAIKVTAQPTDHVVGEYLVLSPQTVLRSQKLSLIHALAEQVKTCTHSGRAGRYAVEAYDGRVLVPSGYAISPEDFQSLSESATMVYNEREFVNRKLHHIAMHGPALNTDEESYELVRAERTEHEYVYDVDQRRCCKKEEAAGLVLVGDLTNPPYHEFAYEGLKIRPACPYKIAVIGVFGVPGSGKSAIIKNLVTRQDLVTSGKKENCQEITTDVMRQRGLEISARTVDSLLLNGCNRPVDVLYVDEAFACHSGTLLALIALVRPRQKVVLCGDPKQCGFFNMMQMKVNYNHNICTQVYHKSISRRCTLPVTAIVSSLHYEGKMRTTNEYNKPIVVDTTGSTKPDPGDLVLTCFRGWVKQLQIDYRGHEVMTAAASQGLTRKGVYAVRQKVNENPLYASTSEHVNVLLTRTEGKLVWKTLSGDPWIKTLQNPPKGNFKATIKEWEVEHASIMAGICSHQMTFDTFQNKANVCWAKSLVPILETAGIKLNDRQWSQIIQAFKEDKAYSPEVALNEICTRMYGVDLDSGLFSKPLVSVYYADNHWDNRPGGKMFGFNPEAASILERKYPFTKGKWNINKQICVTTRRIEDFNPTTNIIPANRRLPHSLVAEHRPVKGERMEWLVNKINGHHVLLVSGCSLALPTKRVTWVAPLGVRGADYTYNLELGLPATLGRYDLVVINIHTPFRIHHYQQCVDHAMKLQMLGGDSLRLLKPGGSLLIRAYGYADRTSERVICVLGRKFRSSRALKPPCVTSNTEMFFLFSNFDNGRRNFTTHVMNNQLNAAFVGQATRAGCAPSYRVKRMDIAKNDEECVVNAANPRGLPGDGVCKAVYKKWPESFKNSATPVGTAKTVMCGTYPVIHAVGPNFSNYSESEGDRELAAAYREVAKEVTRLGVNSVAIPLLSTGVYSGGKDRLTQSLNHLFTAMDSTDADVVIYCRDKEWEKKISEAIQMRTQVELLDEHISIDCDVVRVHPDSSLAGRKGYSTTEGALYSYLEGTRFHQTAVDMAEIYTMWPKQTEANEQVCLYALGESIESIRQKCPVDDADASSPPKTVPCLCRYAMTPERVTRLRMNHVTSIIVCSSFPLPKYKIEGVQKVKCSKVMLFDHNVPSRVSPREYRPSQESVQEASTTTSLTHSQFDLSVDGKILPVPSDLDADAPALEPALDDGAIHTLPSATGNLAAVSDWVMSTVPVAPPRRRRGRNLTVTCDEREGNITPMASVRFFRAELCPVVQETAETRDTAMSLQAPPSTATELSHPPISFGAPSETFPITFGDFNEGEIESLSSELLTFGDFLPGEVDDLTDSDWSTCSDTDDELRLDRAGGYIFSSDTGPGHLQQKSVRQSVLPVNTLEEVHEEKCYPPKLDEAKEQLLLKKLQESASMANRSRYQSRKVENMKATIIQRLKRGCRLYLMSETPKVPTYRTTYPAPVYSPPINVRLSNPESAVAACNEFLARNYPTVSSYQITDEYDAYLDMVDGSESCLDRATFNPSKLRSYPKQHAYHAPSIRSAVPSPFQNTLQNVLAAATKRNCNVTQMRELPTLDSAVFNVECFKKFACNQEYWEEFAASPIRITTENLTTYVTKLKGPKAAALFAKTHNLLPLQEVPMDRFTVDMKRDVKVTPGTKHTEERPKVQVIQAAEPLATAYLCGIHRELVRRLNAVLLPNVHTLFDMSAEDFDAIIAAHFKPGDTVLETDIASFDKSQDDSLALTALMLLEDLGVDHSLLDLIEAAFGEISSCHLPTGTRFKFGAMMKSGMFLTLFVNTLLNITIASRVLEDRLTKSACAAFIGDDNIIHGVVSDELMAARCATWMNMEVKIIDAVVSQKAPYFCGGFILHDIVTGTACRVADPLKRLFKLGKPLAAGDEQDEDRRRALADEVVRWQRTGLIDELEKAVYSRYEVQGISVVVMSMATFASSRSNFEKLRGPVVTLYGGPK
From the text: PI: Natalia J. Martinez Ph.D.
National Center for Advancing Translational Sciences (NCATS),
National Institute of Health (NIH), Rockville, Maryland
Chikungunya virus (CHIKV) is a mosquito-borne RNA virus that has emerged as one of the most important global arboviral threats in the last decade. Although the first CHIKV vaccine has recently been FDA approved for use in healthy adults at increased risk, to date, there are no available antiviral drugs for CHIKV infection. CHIKV nsP2 protease plays a crucial role in the processing of the viral polypeptide precursor to release enzymes required for viral replication, thus making it a promising drug target for antiviral discovery. Here, we established a high-throughput pipeline to identify small molecule inhibitors of nsP2 proteolytic activity. The pipeline is composed of a suite of 1,536-well in vitro assays to support quantitative high-throughput (qHTS) screening campaigns. Specifically, we developed a fluorescence resonance energy transfer (FRET)-based assay using a fluorogenic peptide substrate encompassing an endogenous cleavage site and purified recombinant protease domain (nsP2pro). Using this assay, we interrogated ~37,000 small molecules, including those in drug repurposing libraries as well as chemically diverse and medicinal chemistry-friendly compounds. Hits were selected for follow-up validation against full-length nsP2 and an additional peptide. FRET-based 1,536-well assays for papain, hepatitis C virus NS3-4A, and human furin proteases were implemented to characterize compound selectivity. […] Novel compounds were identified to be potential nsP2 inhibitors and molecular docking analyses were performed to explain the binding mode of selected hits. In vitro antiviral activity was evaluated for a subset of compounds using a high-throughput CHIKV infection assay. To our knowledge, the pipeline presented here is unprecedented for CHIKV antiviral discovery research.
PROTOCOL TABLE (as described by Inglese J, Shamu CE and Guy RK. 2007)
SEQUENCE No. (e.g., 1, 2, 3, etc.); […] (e.g., Cells, Incubation, Reagent, etc.); VALUE; DESCRIPTION.
1; Control / Compound; 20 nL; Echo 655 acoustic dispenser, Greiner 1536-well solid bottom black plate.
2; Enzyme; 4 uL; BioRAPTR FRD liquid dispenser (Beckman Coulter).
3; Incubation; 15 min; room temperature.
4; Reagent; 4 uL; 2.5 uM endogenous NS2/3 peptide substrate.
5; Incubation; 1 hr; room temperature.
6; Detection; Fluorescence; WiewLux microplate reader (PerkinElmer), 525 nm excitation, 598/25 nm emission.
NOTES (numbers refer to sequence numbers above).
1. Briefly, 20 nL DMSO, positive control ZnAc (20nM final concentration), and test compounds were transferred into a 1,536-well solid bottom black plate (789176-F, Greiner One) via Echo 655 acoustic dispenser (Beckman Coulter). For primary screens, compounds were tested at 7 concentrations, 1:3 dilution points ranging from 25 uM to 34 nM. Follow-up confirmatory screens were carried out at 11 concentrations, 1:3 dilution points from 25 uM to 0.42 nM.
2. Four uL nsP2pro enzyme mix (150 nM final concentration) in 10 mM Tris-HCl pH 8.0 with 0.01% Tween 20 assay buffer was dispensed into the plate using a BioRAPTR FRD liquid dispenser (Beckman Coulter).
3. The plate was incubated at room temperature (protected from light) for 15 min
4. Four microliter of endogenous NS2/3 peptide substrate (peptide 3: TMR-[…]/APSYR-K-QSY7; 2.5 uM final concentration) in assay buffer was added to the plate.
5. After 1 hour, plates were immediately read on a ViewLux high-throughput CCD imager (Exposure = 10 sec, Gain = High, Speed = Slow, Binning = 2X). The above assay was also incorporated in the NCATS HTS facility41, which allowed for robotic liquid and compound dispensing, microplate handling, and fluorescence reading.
Inglese J, Shamu CE and Guy RK, Reporting data from high throughput screening of small molecule libraries, Nature Chemical Biology, 2007, 3(8): 438-441. doi.org/10.1038/nchembio0807-438.
% is scaled to controls: 0 for no effect and ±100 for the full control effect; potency is read from the fitted curve at half-maximal effect.

Compound	activity change, negative = inhibition	Potency	outcome
CC1=C(/C=C/C(C)=C/C=C/C(C)=C/C=C/C=C(C)/C=C/C=C(C)/C=C/C2=C(C)CCCC2(C)C)C(C)(C)CCC1	-19.9%		
Cn1nnnc1Sc1ncnc2n[nH]c(-c3cccc(S(C)(=O)=O)c3)c12		4.47 µM (active)	
CCOc1ccc(N(Cc2ccccc2)C(=O)c2nc(S(C)(=O)=O)ncc2Cl)cc1		4.61 µM (active)	
CCC(C)C(=O)OC1C(C)C2(O)C(C=C(CO)CC3(O)C(=O)C(C)=CC32)C2C(C)(C)C12OC(=O)C(C)C (stereo not given)			inactive [at 17.2 µM]
Oc1ccc(OC2CCCCO2)cc1 (stereo not given)	-6.04%		
CO[C@]1(NC(=O)CSC(F)F)C(=O)N2C(C(=O)O)=C(CSc3nnnn3CCO)CO[C@H]21	1.15%		
N#CSc1cc(SC#N)c(N)nc1N		0.206 µM (active)	
C[C@@H]1[C@H](O)[C@@H]2OC(=O)C3=C2[C@H](CCC3)[C@@]12C[C@@H](c1ccoc1)OC2=O	4.66% [at 33.5 µM]		
CCc1ccccc1NC(=O)c1cnn(-c2ccc(F)cc2)c1C1CCNCC1	-19.4%		
CCOc1ccc(NC(=O)c2c(NC(=O)Cc3ccccc3)sc3c2CCCCC3)cc1		16.3 µM (active)	
Cc1c(S(=O)(=O)O)oc2c1C(=O)C(=O)c1c-2ccc2c1CCCC2(C)C	-3.07%		
O=C(O)c1cccc(-n2[nH]c(-c3ccccc3)cc2=O)c1	76.4%		
C[C@@H]1C[C@@H](O)[C@@]23CO[C@]2(CO)C[C@@H](O)CC3[C@@]12CC(c1ccoc1)OC2=O (stereo not given in full)			inactive
CC(=O)N[C@@H](C(=O)O[C@H]1CCC(C)(C)[C@@H]2CCC3=C(COC3=O)[C@@]12C)C(C)C	-0.53% [at 33.5 µM]		
CCOc1ccc(NC(=O)c2c(NC(=O)Cc3ccccc3)sc3c2CCC(C)C3)cc1 (stereo not given)		13 µM (active)	
